Screens (PubChem)
The list is not random: actives were taken first. Their share in the collection is about 3%.
GRP78 ERSR act: ER stress response induction in glioma | U87-MG GRP78 promoter luciferase reporter, 16 h | 0.02% of 420,000 active | Potency, µM, usual class: activators; note: series mostly up to about 76 µM; nearly all actives have a fitted effect of over 35% in size
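Stably transfected U87-MG glioma cells carrying a GRP78-based luciferase sensor; 16 h compound incubation. Luminescence end-point read 10 min after Bright-Glo addition at room temperature.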
Nrf2 activator: activators of Nrf2 (ARE) signaling. AREc32 ARE-luciferase reporter (MCF7-derived line), luminescence, 24 h. Potency, µM (doses to about 46.1 µM), actives largely listed as activators. 0.31% of 410,000 active; note: nearly all actives have a fitted effect of over 65% in size
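ARE activation measured as luciferase luminescence (Steady-Glo, 30 min RT) in AREc32_Fluc cells after 24 hr compound exposure at 37 deg C, 5% CO2; cells seeded overnight at 1000/well in OPTI-MEM, 5% FBS.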
D3 ag: agonists of human D3 dopamine receptor. 0.58% of 410,000 active. max activation, %. D3R DiscoveRx beta-arrestin cells, luminescence, 90 min. AID 652048; in the data active = max activation above about 30%
Target sequence (P35462 whole entry, looked up): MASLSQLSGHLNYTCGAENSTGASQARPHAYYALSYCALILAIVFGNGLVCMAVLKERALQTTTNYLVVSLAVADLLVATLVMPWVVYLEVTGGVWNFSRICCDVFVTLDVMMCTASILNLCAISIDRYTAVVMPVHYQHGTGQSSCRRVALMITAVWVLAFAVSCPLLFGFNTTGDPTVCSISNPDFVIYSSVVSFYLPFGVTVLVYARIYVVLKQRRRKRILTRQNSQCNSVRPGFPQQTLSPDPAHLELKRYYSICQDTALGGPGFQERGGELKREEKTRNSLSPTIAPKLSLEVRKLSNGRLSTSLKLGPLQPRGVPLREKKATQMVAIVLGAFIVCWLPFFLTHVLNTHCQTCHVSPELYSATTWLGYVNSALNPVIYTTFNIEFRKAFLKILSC
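Agonist mode: compounds and dopamine controls were applied to plated cells for 90 min at 37 degrees C after an overnight attachment at 1500 cells/well. Luminescent read-out followed 30 - 60 minutes at room temperature with DiscoveRx detection reagent.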
DRD3 antagonist: antagonists of human D3 dopamine receptor. 2.5% of 360,000 active. AID 652054. P35462. max response, negative = inhibition, %. D3R cells, DiscoveRx beta-arrestin luminescence, antagonist mode; stronger effect = lower value; in the data active = max response below about -50%; inconclusive = no clear call, values can overlap the other calls
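Cells expressing the human receptor were seeded at 1500 cells/well, incubated overnight at 37 degrees C in 5% CO2, then exposed to library compounds with dopamine controls for 90 minutes at 37 degrees C before luminescent detection.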
A number is an active result; - = inactive; ? = inconclusive; . = no result given; [ ] = dose if it differs, or a comment. Unless noted, calls come from the whole dose curve; as a rule, active = well fitted curve in the direction sought with a large enough effect; inconclusive = small, poorly fitted or top-dose-only effect, or another doubt; inactive = no such curve, though single readings can be large; an effect the other way counts as inactive or inconclusive.

SMILES | GRP78 ERSR act | Nrf2 activator | D3 ag | DRD3 antagonist
CCC(C(=O)Nc1cc(Cl)ccc1OC)n1nc(-c2ccccc2)ccc1=O (configuration not stated) | - | - | - | .
CC(/C=C/c1ccco1)=N\NC(=O)CNc1ccc2ccccc2c1 | - | 10µM | - | -
CCC1CCc2c(sc(NC(=O)C3CC=CCC3C(=O)O)c2C#N)C1 (configuration not stated) | - | -[9.22 µM] | 32.6 | -
O=[N+]([O-])c1ccc(OCCCCN2CCc3ccccc3C2)cc1 | - | - | - | -102.2
O=C(c1ccccc1)C1CN(Cc2ccccc2)CCC1(O)c1ccccc1 (configuration not stated) | - | ? | - | -
CN1CCN(C(c2ccccc2)c2ccc(Cl)cc2)CC1 (configuration not stated) | - | - | - | -92
CC(=O)Nc1ccc(-c2ccnc3c2CC(C)(C(=O)Nc2ccc(C(C)C)cc2)O3)cc1 (configuration not stated) | - | - | - | -
Cn1c(N2CCN(C(c3ccccc3)c3ccccc3)CC2)nc2ccccc21 | - | - | - | -
O=C(CCN1CCN(c2ccccc2)CC1)N/N=C/c1ccccc1OC(F)F | - | - | - | -70
CCOc1ccc(-c2cc3c(=O)n(CC(=O)NCc4ccc(F)cc4)ccn3n2)cc1 | . | - | - | .
COc1ccc(OC)c(NC(=O)c2nc(S(=O)(=O)Cc3ccc(F)cc3)ncc2Cl)c1 | - | - | - | .
COc1ccc(CNC(=O)CN(c2ccccc2OC)S(=O)(=O)c2ccc(C)cc2)cc1 | - | - | - | .
COc1ccc(CN2CCCC(c3nc(-c4ccncc4)ncc3-c3ccccc3C)C2)c(OC)c1 (configuration not stated) | - | . | . | .
Cc1cc(C(=O)N/N=C/c2sccc2C)no1 | - | - | - | -
CCCCOC(=O)CSc1nnc(-c2cc(OC)c(OC)c(OC)c2)o1 | 13µM | - | - | -
CCOC(=O)c1sc(NC(=O)c2cc(-c3ccccc3C)nc3ccccc23)c(C#N)c1C | - | - | 33 | -
COc1ccc(OCC(=O)NNC(=S)NC(=O)C2CC2)cc1 | - | - | 31 | -
CNc1ccc(/C=C/c2ccnc3ccccc23)cc1 | - | . | . | .
Cc1cc(NC(=O)CNCC(c2ccccc2)N(C)C)c([N+](=O)[O-])cc1C (configuration not stated) | - | - | - | -54
O=C(Nc1nc2n(n1)C(c1ccccc1)C=C(c1ccccc1)N2)c1ccc(Cl)c([N+](=O)[O-])c1 (configuration not stated) | - | - | - | .
FC(F)(F)Oc1ccccc1C(c1nnnn1C1CCCC1)N1CCN(C/C=C/c2ccccc2)CC1 (configuration not stated) | - | - | - | -96.6
Cc1c(C(=O)O)c(O)cc2c1C(=O)c1c(O)c([C@H]3O[C@H](CO)[C@@H](O)[C@H](O)[C@H]3O)c(O)c(O)c1C2=O | - | . | . | .
COc1ccc(OCCN2CCC(C(=O)NC(c3ccc(F)cc3)c3ccc4ccccc4n3)CC2)cc1 (configuration not stated) | - | - | - | -69.9
CC1CCN(CCc2nc3cc(NC(=O)COc4ccccc4)ccc3n2C)CC1 | - | - | - | -71
CCN(CC)CCN1c2ccccc2Sc2ccccc21 | - | - | - | ?
SMILES | GRP78 ERSR act | Nrf2 activator | D3 ag | DRD3 antagonist
NNC(=O)c1ccc(CSc2nc3ccccc3[nH]2)cc1 | - | - | - | -56
CN1C(=O)/C(=C2\SC(N3CCCCCC3)=NC2=O)c2ccccc21 | - | - | - | -67.4
CCn1cc([N+](=O)[O-])c(C(=O)N2CCN(C(=O)c3ccco3)CC2)n1 | - | - | - | -
Cc1cc(C(=O)c2ccccc2)cc(C)c1O | - | - | - | -
CCCCNC(=O)NNC(=O)C1CC1(c1ccccc1)c1ccccc1 (configuration not stated) | - | - | - | -
Cc1cc(C(=O)N2CCCC(C(=O)c3cc(F)ccc3F)C2)c(C)o1 (configuration not stated) | - | - | - | -56
N#Cc1cccc(C(=O)C(=O)N2CCC(Cc3ccccc3)CC2)c1 | . | . | - | -
COc1ccc2c(c1)C/C(=C\c1ccc(N(C)C)cc1)C2=O | - | . | . | .
COc1ccc(-n2nnnc2C(c2cccc3ccccc23)N2CCN(C/C=C/c3ccccc3)CC2)cc1 (configuration not stated) | - | - | - | -92
O=C(C[n+]1cccc(Br)c1)c1ccc2c(c1)CCCC2 | - | . | . | .
C=CCc1ccc(OCCCCN2CCC(C)CC2)c(OC)c1 | - | - | - | -58.6
CCOC(=O)c1sc2ccccc2c1OC(=O)c1ccc(C)cc1 | - | - | 35 | -
CCN(CC)CCCNc1ncnc2c1cnn2-c1ccc(C)c(C)c1 | - | - | - | .
CC(C)(C)OC(=O)NCCCCCNC(=O)c1nc[nH]c1C(=O)N1CCc2ccccc2C1 | - | - | 38 | -
Cc1ccc(C)c(CN2CCC(CNC(=O)Nc3ccc(F)c(Cl)c3)CC2)c1 | - | - | - | -66
CCOc1ccc(-c2cc(C(=O)N3CCN(c4ccccn4)CC3)c3ccccc3n2)cc1 | - | - | - | -
O=[N+]([O-])c1cccc(C2=N[C@@H](Cc3ccccc3)CO2)c1 | - | . | . | .
CCOC(=O)C1CCCN(Cc2ccc(OCc3ccccc3)cc2)C1 (configuration not stated) | - | - | - | -61
O=C(O)CSc1cc(NS(=O)(=O)c2ccc(Cl)cc2)c2ccccc2c1O | - | - | - | -
O=C(c1cc2c(s1)CCCC2)N1CCN(Cc2ccc3c(c2)OCO3)CC1 | - | - | - | -
Cn1c(=O)n(/N=C/c2ccccc2)c2ccccc21 | - | 11µM | - | -
CN(C)c1ccc(-c2cc(Nc3ccc(F)cc3)ncn2)cc1 | - | . | . | .
COC(=O)c1cccc(N(CC(=O)NC2CCCC2)C(=O)CCC(=O)Nc2cc(C)on2)c1 | - | - | - | -
O=C(O)C(=O)Nc1cccc(-c2nn[nH]n2)c1 | . | . | - | .
C=CCSc1cc(C)nc2c(-c3ccc(Cl)cc3)c(C)nn12 | - | - | 38 | -
SMILES | GRP78 ERSR act | Nrf2 activator | D3 ag | DRD3 antagonist
Cc1c(C(=O)NC(C)(C)CO)sc2ncnc(NCCN(C)C)c12 | - | . | . | .
COc1ccc(CN2CC[C@H]3C=CC[C@@H](C(=O)Nc4ccccc4)[C@H]3C2=O)cc1OC | - | . | . | .
NC(=O)CC(NC(=O)Cc1cccc2ccccc12)c1ccc(NC2CCCCCC2)c([N+](=O)[O-])c1 (configuration not stated) | - | - | - | -
COCCn1c(=O)c(-c2ccc(Cl)cc2)nc2cnc(N3CCNCC3)nc21 | - | . | . | .
O=C1CCCc2nc(N3CCCCC3)sc21 | - | - | - | -59
Brc1ccc(-c2nnc(-c3cccnc3)o2)cc1 | - | - | - | -
Cc1nc(C)c(C(=O)O)s1 | - | - | 46.8 | -
CC(=O)c1ccc(OC(C)C)c(CSc2nc(O)cc(=O)[nH]2)c1 | - | - | - | -103
O=C(CN1C(=O)/C(=C/c2cccc(Cl)c2)SC1=S)NC1C=CS(=O)(=O)C1 (configuration not stated) | - | 14µM | - | -
O=C(CN1C(=O)CC(c2ccccc2)=Nc2ccccc21)NCc1ccccc1 | - | - | - | -
